From PubChem BioAssay come the findings set out here.

Experiment [1] is described as follows: parental HEK293 membrane potential modulation, confirmation, counter-screen for TRPC6 modulator project, cell-based (AID 488924;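 active = membrane potential signal moves up or down beyond 5 SD from buffer-only wells, on both duplicate plates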). Conditions: parental HEK293, membrane potential dye fluorescence; at 10 µM. A general note: Counterscreens check selectivity or assay interference.
Experiment [2] is described as follows: modulation of acetylcholine-evoked membrane potential, parental HEK293, confirmation, counter-screen for TRPC6 modulator project, cell-based, second counter-screen, membrane potential dye (AID 488926;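 active = membrane potential signal drops by more than 5 SD from the mean control signal, in both duplicate plates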;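 as to inhibition: plate controls were acetylcholine ECmax control wells for no effect and buffer only wells for full effect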). The settings on record: parental HEK293, membrane potential dye fluorescence, at 10 µM, after compound, maximal acetylcholine stimulation; active compounds read high.

For experiment [3], the system named is Transient receptor potential cation channel subfamily C member 4 (mouse). Kind of experiment: TRPC4 modulation by TRPC6 hit compounds, confirmation, selectivity assay for TRPC6 modulator project, cell-based, HEK293 TRPC4/mu-opioid, membrane potential dye, mouse (AID 488927).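 As to percent change from control (negative = decrease, positive = increase): plate controls were assay buffer wells for no effect and DAMGO maximal-effect wells for full effect.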 The settings on record: membrane potential fluorescence, at 10 µM.
Experiment [4] concerns TRPC4 (transient receptor potential cation channel C4), mouse. Kind of experiment: TRPC4 inhibition by TRPC6 hit compounds, confirmation, selectivity assay for TRPC6 modulator project, cell-based, second screen, HEK293 TRPC4/mu-opioid, membrane potential dye (AID 488928;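 active = drop in membrane potential signal beyond 5 SD of the control wells in both duplicate plates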;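 also: TRPC4 counter screen for TRPC6 hits run under conditions tuned for TRPC6 not TRPC4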). The settings on record: membrane potential dye fluorescence, at 10 µM, stimulated with maximal-effect DAMGO; active compounds read high.

For experiment [5], the target named is Short transient receptor potential channel 6 (Mus musculus) (UniProt Q61143). Kind of experiment: mouse TRPC6 channel inhibitors, confirmation, HEK293 cells, membrane potential dye, duplicate (AID 488960;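 active = fluorescence ratio falls more than 5 SD below the full-stimulation control mean, in both duplicate runs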;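 as to inhibition: integrated fluorescence ratio of peak minus minimum over baseline after agonist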). The settings on record: ACh-evoked depolarization, at 10 µM; active compounds read high.
Experiment [6] shares this target. The experiment in a line: mouse TRPC6 channel activators, confirmation, HEK293 cells, membrane potential dye, duplicate (AID 488961;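 active = ratio signal rise beyond 5 SD above unstimulated control wells' mean, seen in both duplicate runs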;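 as to activation: plate controls were buffer EC0 wells for no effect and acetylcholine ECmax response for full effect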). The settings on record: HEK293-TRPC6 membrane potential dye fluorescence, FDSS, at 10 µM; active compounds read high.
Experiment [7] is described as follows: thallium flux activation in parental CHO cells, counter-screen for KCNQ1 potentiator project (AID 493006;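 active = duplicate-averaged activation above buffer control mean plus 5 SD of those controls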;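 as to activation: fluorescence ratio of max minus min over baseline after K+ and Tl+ depolarization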). The settings on record: parental CHO-K1 cells, FluxOR thallium flux, at 10 µM; active compounds read high.
For experiment [8], the target named is Potassium voltage-gated channel subfamily KQT member 1 (Homo sapiens) (UniProt P51787). The experiment in a line: KCNQ1 potassium channel potentiators, confirmation, FluxOR thallium flux, CHO cells, duplicates (AID 493007;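 active = potentiation averaged over duplicate wells exceeding buffer-only control mean by more than 3 SD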;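 as to outcome: cells depolarized by a potassium plus thallium sulfate stimulus after compound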;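 as to potentiation: 0% = buffer-only wells and 100% = R-L3 activator control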). The settings on record: KCNQ1 cell line, FluxOR thallium flux fluorescence, at 10 µM; active compounds read high, % of reference activator effect, buffer zero.

For experiment [9], the target named is Potassium voltage-gated channel subfamily KQT member 2 (Rattus norvegicus) (UniProt O88943). Kind of experiment: rat KCNQ2 channel potentiation, selectivity assay for KCNQ1 potentiator project, KCNQ2-CHO-K1 cells (AID 493009;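 active = mean duplicate potentiation above the buffer control mean plus 5 SD of buffer wells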;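 also: assay conditions were tuned for KCNQ1 rather than KCNQ2 modulators; signal is max minus min fluorescence divided by baseline after thallium stimulus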). Conditions: FluxOR thallium flux fluorescence, at 10 µM; active compounds read high, scaled: buffer 0, activator control 100.
In experiment [10] the target is Potassium voltage-gated channel subfamily KQT member 1 (Homo sapiens) (UniProt P51787). The experiment in a line: KCNQ1 channel current potentiators, confirmation, orthogonal assay for KCNQ1 potentiator project, IonWorks patch clamp, KCNQ1-CHO cells (AID 493184;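 active = current rise at least 3 SD above the untreated control mean in each of two repeat wells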). Conditions: automated patch clamp current, at 10 µM; active compounds read high. On the technique in general: Patch clamp records ionic current or voltage across a cell membrane.

Experiment [11] has the same target. The experiment in a line: KCNQ1 potassium channel inhibitors, confirmation, cell-based, Tl flux, duplicate (AID 588353;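 active = primary screen active, with duplicate mean exceeding buffer control mean plus 3 SD of buffer wells, cut at about 28% in these data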;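 also: 0% = buffer control ratio and 100% = XE991 inhibitor control ratio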). The settings on record: KCNQ1 cell line, FluxOR thallium flux fluorescence, at 10 µM, active compounds read high.
Experiment [12] in a line: thallium flux effects in parental CHO cells, counter-screen for KCNQ1 inhibitor project, cell-based, Tl flux (AID 588366;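 active = mean of duplicate thallium-flux fluorescence ratios in parental host cells more than 5 SD below the buffer control mean, cut at about 0.38 in these data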;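 also: ratio is peak minus minimum fluorescence divided by baseline fluorescence; actives read low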). Conditions: parental CHO-K1, FluxOR thallium flux fluorescence ratio; at 10 µM; active compounds read low; zero means no signal rise above baseline.
The target in experiment [13] is Potassium voltage-gated channel subfamily KQT member 2 (Rattus norvegicus) (UniProt O88943). Kind of experiment: KCNQ2 channel inhibition, selectivity assay for KCNQ1 inhibitor project, cell-based (AID 651746;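 active = mean percent inhibition of the KCNQ2 thallium signal more than 5 SD above the buffer-only control wells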;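 also: 0% = buffer control wells and 100% = XE-991 inhibitor control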). The settings on record: KCNQ2 cells, FluxOR thallium flux fluorescence, at 10 µM; active compounds read high.
For experiment [14], the target named is Potassium voltage-gated channel subfamily E member 1 (Homo sapiens) + Potassium voltage-gated channel subfamily KQT member 1 (Homo sapiens) (UniProt P15382+P51787). The experiment in a line: KCNQ1/KCNE1 channel inhibition, selectivity assay for KCNQ1 inhibitor project, CHO-K1 cells, thallium flux, FluxOR (AID 652147;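 active = mean percent inhibition of duplicate wells above the buffer-only control mean plus 3 SD of those controls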;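 also: 0% = buffer only wells and 100% = XE-991 inhibitor control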). The settings on record: FluxOR thallium flux fluorescence, at 10 µM; active compounds read high.

Values without a mark were called inactive. The list shows a part of the results. Calls of active or inactive are those of the source.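 The calls were made as follows, unless noted: active = membrane potential signal moved up or down beyond 5 SD of buffer control wells, in both duplicate plates, actives on both sides; inactive = the rest.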

Potassium voltage-gated channel subfamily KQT member 1 (Homo sapiens), sequence (P51787 whole entry, looked up): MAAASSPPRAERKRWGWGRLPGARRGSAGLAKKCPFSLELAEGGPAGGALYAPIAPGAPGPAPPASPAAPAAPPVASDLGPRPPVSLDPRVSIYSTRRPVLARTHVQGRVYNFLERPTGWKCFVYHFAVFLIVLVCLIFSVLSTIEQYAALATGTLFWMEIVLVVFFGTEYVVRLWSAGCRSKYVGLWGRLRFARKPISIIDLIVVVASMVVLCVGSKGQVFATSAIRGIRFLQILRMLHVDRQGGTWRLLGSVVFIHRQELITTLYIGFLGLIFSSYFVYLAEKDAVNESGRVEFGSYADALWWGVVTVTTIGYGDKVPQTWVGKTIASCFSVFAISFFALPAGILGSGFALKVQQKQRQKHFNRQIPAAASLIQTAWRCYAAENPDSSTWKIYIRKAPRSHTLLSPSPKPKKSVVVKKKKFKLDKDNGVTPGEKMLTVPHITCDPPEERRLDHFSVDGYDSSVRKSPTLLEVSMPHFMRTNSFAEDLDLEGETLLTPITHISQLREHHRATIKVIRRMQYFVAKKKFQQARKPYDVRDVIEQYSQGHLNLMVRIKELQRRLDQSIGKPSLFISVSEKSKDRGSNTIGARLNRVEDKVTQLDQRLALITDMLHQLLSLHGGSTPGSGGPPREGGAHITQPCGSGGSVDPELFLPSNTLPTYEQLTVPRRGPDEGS
Short transient receptor potential channel 6 (Mus musculus), sequence (Q61143 whole entry, looked up): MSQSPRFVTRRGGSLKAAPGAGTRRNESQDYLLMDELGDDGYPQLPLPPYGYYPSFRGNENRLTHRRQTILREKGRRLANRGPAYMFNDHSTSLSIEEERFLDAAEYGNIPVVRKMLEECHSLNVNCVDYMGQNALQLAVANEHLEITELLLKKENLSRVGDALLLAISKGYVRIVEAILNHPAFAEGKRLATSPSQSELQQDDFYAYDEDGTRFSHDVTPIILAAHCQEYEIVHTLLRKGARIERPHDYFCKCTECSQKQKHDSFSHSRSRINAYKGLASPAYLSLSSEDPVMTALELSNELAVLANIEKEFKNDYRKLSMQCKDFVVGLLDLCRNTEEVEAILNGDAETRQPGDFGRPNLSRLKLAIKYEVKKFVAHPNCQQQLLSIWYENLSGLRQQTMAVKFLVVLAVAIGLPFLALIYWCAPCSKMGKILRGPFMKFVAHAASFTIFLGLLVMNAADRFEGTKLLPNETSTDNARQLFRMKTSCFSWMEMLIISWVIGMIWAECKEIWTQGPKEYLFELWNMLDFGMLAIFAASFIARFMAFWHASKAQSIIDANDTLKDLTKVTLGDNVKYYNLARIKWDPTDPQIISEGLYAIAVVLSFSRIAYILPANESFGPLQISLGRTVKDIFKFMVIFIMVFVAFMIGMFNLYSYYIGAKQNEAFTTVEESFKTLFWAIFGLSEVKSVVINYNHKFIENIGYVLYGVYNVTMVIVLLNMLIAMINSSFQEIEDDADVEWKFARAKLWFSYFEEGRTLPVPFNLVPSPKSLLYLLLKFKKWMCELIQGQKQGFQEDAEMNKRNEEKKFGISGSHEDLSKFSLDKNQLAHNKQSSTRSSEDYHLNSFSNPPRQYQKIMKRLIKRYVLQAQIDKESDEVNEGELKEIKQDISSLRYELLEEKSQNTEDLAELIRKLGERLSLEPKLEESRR
Potassium voltage-gated channel subfamily KQT member 2 (Rattus norvegicus), sequence (O88943 whole entry, looked up): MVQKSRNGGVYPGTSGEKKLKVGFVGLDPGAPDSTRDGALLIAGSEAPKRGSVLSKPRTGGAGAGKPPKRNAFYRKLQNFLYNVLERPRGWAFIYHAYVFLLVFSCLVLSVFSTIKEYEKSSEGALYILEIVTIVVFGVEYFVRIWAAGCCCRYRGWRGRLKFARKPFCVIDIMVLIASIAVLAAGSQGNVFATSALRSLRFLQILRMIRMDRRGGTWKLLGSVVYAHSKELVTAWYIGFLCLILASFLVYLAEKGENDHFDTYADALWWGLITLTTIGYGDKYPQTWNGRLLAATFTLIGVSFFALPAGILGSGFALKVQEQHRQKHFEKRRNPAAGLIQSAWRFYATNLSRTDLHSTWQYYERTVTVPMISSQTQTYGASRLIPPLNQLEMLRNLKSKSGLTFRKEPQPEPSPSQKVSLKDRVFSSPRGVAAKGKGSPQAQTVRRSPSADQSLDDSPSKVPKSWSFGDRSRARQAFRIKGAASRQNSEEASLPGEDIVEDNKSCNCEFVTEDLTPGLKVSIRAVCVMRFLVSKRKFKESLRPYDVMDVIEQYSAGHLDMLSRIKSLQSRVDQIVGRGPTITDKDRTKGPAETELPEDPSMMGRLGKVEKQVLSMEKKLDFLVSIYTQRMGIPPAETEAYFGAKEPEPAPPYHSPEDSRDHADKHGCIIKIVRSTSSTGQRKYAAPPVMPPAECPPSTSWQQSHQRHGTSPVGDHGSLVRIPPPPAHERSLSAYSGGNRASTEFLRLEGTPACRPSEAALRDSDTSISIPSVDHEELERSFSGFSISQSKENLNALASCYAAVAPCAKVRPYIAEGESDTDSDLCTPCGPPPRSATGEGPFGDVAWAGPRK
Potassium voltage-gated channel subfamily E member 1 (Homo sapiens) + Potassium voltage-gated channel subfamily KQT member 1 (Homo sapiens), sequence (P51787 whole entry, looked up): as the sequence (P51787 whole entry, looked up) above

Usually inhibition stands for the relative decrease from the control value, in per cent. As to `CCCc1cc(=O)oc2c(C)c(O)c(CN3CCCCC3)cc12`, the outcome in experiment [1], in [2], in experiment [3], in [4] and in experiment [6] was inactive. Besides, in [5], the inhibition was 54.5% (active).

For `Cc1cccn2c(=O)c3cc(C#N)c(=O)n(CCCN4CCOCC4)c3nc12`, the membrane potential signal change in experiment [1] was -248% (active). For the same molecule, the results for the inhibition in experiment [2], in experiment [4] and in experiment [5] were 112% (active), 47.5% (active) and 67.5% (active), respectively. In addition, the percent change from control (negative = decrease, positive = increase) in experiment [3] was -54% (active). For the same molecule, the result in [6] was inactive.

For the molecule `CC(C)(C)n1nnnc1C(c1ccc2ncccc2c1)N1CCSCC1` (centres undefined), the outcome in experiment [1] and in experiment [2] was inactive. Moreover, in experiment [3], the percent change from control (negative = decrease, positive = increase) is 19% (active). For the same molecule, the inhibition in [4] is 33% (active); in experiment [5] it was 84% (active). In addition, in experiment [6], the activation was 140% (active).

For `Cc1ccc(C(=O)OCC(=O)N(C)c2ccccc2)cc1C`, the activation in experiment [7] is 397% (active). For the same molecule, the potentiation in experiment [8] is 252% (active); in experiment [9], 405% (active). For the same molecule, in [10], the outcome was inactive.

In the case of `CN(CC(=O)Nc1ccccc1[N+](=O)[O-])Cc1ccc(Br)cc1`, the result in experiment [1], in experiment [2], in experiment [3], in experiment [5] and in experiment [6] was inactive. Besides, the inhibition in experiment [4] is 29% (active).

In the case of `O=C1CN(C(=O)c2ccccc2F)C(c2ccc(F)cc2)c2cc(F)ccc2N1` (centres undefined), the membrane potential signal change in [1] is 106% (active). Besides, the outcome in [2], in experiment [4], in experiment [5] and in [6] was inactive. Besides, the percent change from control (negative = decrease, positive = increase) in [3] was 26.5% (active).

For the molecule `O=C(CN1CCCCCC1)NCCN1C(=O)S/C(=C\c2ccccc2Cl)C1=O`, the result in experiment [1], in [2], in experiment [3], in [5] and in [6] was inactive. The inhibition in experiment [4] is 36% (active).

For `Cc1nc(N=C(N)N)nc2c(C)cccc12`, in experiment [1], the membrane potential signal change is -235% (active). The figures for the inhibition in [2], in [4] and in [5] were 76.5% (active), 60% (active) and 67.5% (active), respectively. Further, the percent change from control (negative = decrease, positive = increase) in experiment [3] was -42.5% (active). Besides, in experiment [6], the call was inactive.

On to `CCCCCCn1cc(C(=O)O)c(=O)c2cc(F)c(N3CCCCC3)cc21`, for which the outcome in [1], in experiment [2], in [4] and in experiment [5] was inactive. In addition, the percent change from control (negative = decrease, positive = increase) in experiment [3] is 11% (active). Also, in [6], the activation is 39.5% (active).

Turning to `CCN(CC)CCNc1nc(-c2ccc(OC(F)F)cc2)c(C)s1`, the outcome in experiment [1], in experiment [2], in experiment [3], in [5] and in experiment [6] was inactive. The inhibition in experiment [4] is 50.5% (active).

Turning to `Cn1c(/C(C#N)=C2/CCCCCN2)nc2ccccc21`, the outcome in [1], in experiment [2], in experiment [3], in experiment [4], in experiment [5] and in experiment [6] was inactive.

Turning to `CCOC(=O)C1=NN(c2ccc(Cl)cc2)/C(=C/C2=NCCc3cc(OC)c(OC)cc32)S1`, the outcome in experiment [1], in experiment [2], in experiment [4], in experiment [5] and in experiment [6] was inactive. For the same molecule, the percent change from control (negative = decrease, positive = increase) in [3] is -15.5% (active).

For `O=C(C1CCN(S(=O)(=O)Cc2ccccc2)CC1)N1CCCc2ccccc21`, the membrane potential signal change in experiment [1] is 90% (active). The outcome in experiment [2], in experiment [4], in [5] and in experiment [6] was inactive. Moreover, the percent change from control (negative = decrease, positive = increase) in [3] was 8.5% (active).

With `C/C(=N\Nc1nc2ccccc2[nH]1)c1cccs1`, the membrane potential signal change in [1] was -108% (active). Also, the inhibition is 73.5% (active) in experiment [2], 85% (active) in experiment [4] and 76% (active) in experiment [5]. In addition, the percent change from control (negative = decrease, positive = increase) in [3] is -24% (active). Besides, the result in [6] was inactive.

Consider `CC(NC(=S)Nc1ccc(OC(F)F)cc1)c1ccc(F)cc1` (centres undefined), for which the result in experiment [1], in [2], in experiment [4], in experiment [5] and in experiment [6] was inactive. Besides, the percent change from control (negative = decrease, positive = increase) in experiment [3] is -14.5% (active).

As for `Cc1cc(N2CCN(S(=O)(=O)c3ccc(C)c(C)c3)CC2)c2ccccc2n1`, the result in [1], in [2], in [5] and in experiment [6] was inactive. Also, in experiment [3], the percent change from control (negative = decrease, positive = increase) is -10.5% (active). The inhibition in experiment [4] is 65% (active).

In the case of `O=C(Nc1cccc(Cl)c1)Nc1ccccc1NS(=O)(=O)c1cccs1`, the result in [1], in experiment [2], in [5] and in experiment [6] was inactive. Moreover, the percent change from control (negative = decrease, positive = increase) in experiment [3] is -12.5% (active). Further, the inhibition was 36.5% (active) in experiment [4], 122% (active) in experiment [11], 78.7% (active) in [13] and 109% (active) in [14]. Further, in [12], the fluorescence ratio (Tl flux) is 0.346 (active).

Take `COc1ccc(C(=O)C2CCCN(Cc3cccn3-c3ccccn3)C2)c(C)c1` (centres undefined): the outcome in experiment [1] and in [6] was inactive. The inhibition is 140% (active) in experiment [2]; 99% (active) in experiment [4]; 107% (active) in [5]; 41.5% (active) in experiment [11]; 89% (active) in experiment [13]; 39.5% (active) in [14]. The percent change from control (negative = decrease, positive = increase) in [3] was -17.5% (active). In addition, the fluorescence ratio (Tl flux) in [12] is 0.496.

Turning to `COc1cc2c(cc1OC)C(/C=C/c1ccco1)=NCC2`, in experiment [1], the membrane potential signal change is -362% (active). In addition, the inhibition in [2] was 83% (active); in experiment [4] it was 62% (active); in experiment [5], 72.5% (active). Moreover, the percent change from control (negative = decrease, positive = increase) in experiment [3] is -64% (active). In addition, in experiment [6], the molecule was called inactive.

Regarding `O=C(NC1C2CC3CC(C2)CC1C3)c1ccc(N2CCNCC2)c([N+](=O)[O-])c1` (centres undefined), the membrane potential signal change in experiment [1] is -120% (active). Further, the outcome in [2] and in experiment [6] was inactive. Besides, the percent change from control (negative = decrease, positive = increase) in experiment [3] was -22% (active). The inhibition in [4] is 70.5% (active); in [5], 57.5% (active).

As to `CN1CCN(c2nc(Nc3ccc(O)cc3)nc3ccccc23)CC1`, the membrane potential signal change in [1] is -221% (active). Besides, the inhibition in [2] was 65.5% (active); in experiment [4] it was 71% (active); in [5] it was 67.5% (active). For the same molecule, the percent change from control (negative = decrease, positive = increase) in experiment [3] is -38% (active). Further, the call in [6] was inactive.

In the case of `CSCCC(NC(=O)c1ccc(=O)n(C)n1)c1nc2ccccc2[nH]1` (centres undefined), the result in [1], in experiment [2], in experiment [3], in experiment [4], in experiment [5] and in experiment [6] was inactive.

Regarding `N=c1c2c3c(sc2nc2n1CCCCC2)CCCC3`, the membrane potential signal change in [1] is -118% (active). The outcome in experiment [2] and in experiment [6] was inactive. In addition, in experiment [3], the percent change from control (negative = decrease, positive = increase) is -22.5% (active). The inhibition in [4] is 55.5% (active); in experiment [5], 61% (active).

Take `Cc1ccc(NC(=S)N(CCCN2CCCC2)Cc2cccn2Cc2ccc(Cl)cc2)cc1`: the outcome in experiment [1], in [2], in [3], in experiment [5] and in experiment [6] was inactive. Moreover, in experiment [4], the inhibition was 47.5% (active).

As to `CCSc1nnc(NC(=O)C2C3C=CC(C3)C2C(=O)O)s1` (centres undefined), the result in [7], in experiment [8], in experiment [9] and in experiment [10] was inactive.
